Screens deposited in PubChem BioAssay by Broad Institute.
The list is a sample of the results.
aSyn 5UTR act – Activators working through SNCA 5'UTR binding (MLPCN); alpha-synuclein 5'UTR reporter, activators screen; activity score, % (tested at 7.5 µM), hits read low; 300,000 tested, 7.1% active; AID 1814; in the data active means activity score below about -60%
The depositor's hits bear a star.

SMILES	aSyn 5UTR act
CC(C)c1nnc(NC(=O)c2cccs2)s1	-102.0*
O=C(NCc1ccc(Cl)cc1Cl)Nc1ccccc1	-91.4*
C#CCSc1nnc(-c2ccc(O)cc2)o1	-137.7*
CCCn1nnc(NC(=O)c2ccc(-c3ccccc3)cc2)n1	-217.6*
Cc1cccc(NC(=O)c2cc(-c3cc(C)c(C)cc3O)n[nH]2)c1	-233.8*
CCOc1ccc(S(=O)(=O)N(CC(=O)N/N=C/c2ccc(-c3ccc([N+](=O)[O-])cc3)o2)c2ccccc2)cc1	-71.9*
O=c1oc2ccccc2n1CSc1nc2ccccc2s1	-99.2*
COc1cccc(/C=N/NC(=O)c2ccoc2C)c1	-125.2*
CCOc1ccc(CN(C(=O)c2cc3ccccc3oc2=O)C2CCS(=O)(=O)C2)cc1 (stereo not given)	-78.0*
O=C(c1ccc2oc(CCCc3ccccc3)nc2c1)N1CCCC(CCCO)C1 (stereo not given)	-64.8*
Cc1cccnc1NC(=O)NC(=O)c1ccc(C(C)(C)C)s1	-169.5*
CCC(C)(C)C1CCC(=NNC(=O)c2ccoc2C)CC1 (stereo not given)	-111.8*
Cc1ccnc(NC(=O)COc2ccc3c(c2)CCC3)c1	-89.6*
O=C(NCc1ccco1)c1cc2c(s1)CCCCC2	-217.8*
CCOC(=O)C1=NN(C(=O)c2cccc(Br)c2)C(O)(C(C)(C)C)C1 (stereo not given)	104.7
O=C(Nc1nnc(-c2ccc(Cl)s2)o1)C1CCCCC1	-62.6*
Fc1ccc(-c2nnsc2Sc2ccccn2)cc1	-84.5*
COc1ccc2oc(=N)c(C(=O)Nc3ccc(F)cc3)cc2c1	-97.0*
Cc1cc(-c2cccc([N+](=O)[O-])c2)nc2ccc3ccccc3c12	-107.6*
Nc1c(C(=O)Nc2ccccc2F)sc2nc(-c3ccco3)ccc12	-118.4*
O=C(c1ccc2nc(Cc3cccc(Cl)c3)oc2c1)N1CCOCC1	-98.6*
O=C(c1ccc(COc2ccc3c(c2)CCC3)o1)N1CCN(c2ccccc2)CC1	-72.6*
N=c1ccn(CC(=O)c2ccc(-c3ccccc3)cc2)cc1	109.6
C/C(=N\NC(=O)c1ccco1)c1ccc(-c2ccccc2)cc1	-125.9*
COc1ccc(NC(=O)c2oc3ccccc3c2NC(=O)c2ccc3c(c2)OCO3)cc1	-68.3*
SMILES	aSyn 5UTR act
O=C(/C=C/c1ccco1)NC(=S)Nc1ccc(N2CCCC2)cc1	-70.3*
C/C(N)=C(/C#N)C(=O)CSc1nnc(-c2ccc3c(c2)OCO3)o1	59.7
CCCCCOc1ccc(CSc2ncn[nH]2)cc1	-86.8*
COc1ccc(Oc2c(Cl)cnn(-c3ccc(Cl)c(Cl)c3)c2=O)cc1	72.7
O=C(N/N=C/c1ccsc1)c1ccc2ccccc2n1	-96.9*
c1ccc(C2=Nc3ccccc3NC(c3ccccc3)C2)cc1 (stereo not given)	-178.4*
Cc1cccc(NC2=C(NC(=O)c3ccccc3)C(=O)c3ccccc3C2=O)c1	-101.6*
OC(COc1ccc2cc(Br)ccc2c1)CN1CCCC1 (stereo not given)	-96.8*
Cc1cc(OCc2cn3cccnc3n2)ccc1Cl	-127.2*
COc1ccc(-c2nnc(SCC(=O)N3CCCC3)o2)cc1	-107.3*
S=C1NC(c2ccccc2)=NCN1c1ccc(Cl)cc1	-84.0*
Cc1c(C(=O)N2c3ccccc3CC2C)oc2ccccc12 (stereo not given)	-76.3*
CCN(CC)c1ccc(C(=O)n2cnc3ccccc32)cc1	-127.9*
CCCc1cc2c(=O)c(-c3ccc4c(c3)OCCO4)coc2cc1OS(C)(=O)=O	-221.6*
CCC(Oc1ccccc1)C(=O)Nc1ccc(-c2nnc(-c3ccco3)o2)cc1 (stereo not given)	-96.8*
CCOc1ccc(/C=C/C(=O)c2c(O)cc(C)oc2=O)cc1	-181.9*
Cc1cc(C)cc(NC(=O)Nc2ccc(N3CCCCC3)cc2)c1	-153.0*
CC1CCN(CCCOc2ccc(OCc3ccccc3)cc2)CC1	-69.0*
OC1CCCN(c2c3c(nc4cc(-c5cccc(F)c5)nn24)CCCC3)C1 (stereo not given)	-98.5*
Cc1nc(NCCc2ccc(S(N)(=O)=O)cc2)c2c3c(sc2n1)CCC3	-116.3*
COc1ccccc1-c1nc(-c2ccccn2)no1	76.5
O=[N+]([O-])c1cccnc1Sc1ccc(Br)cc1	49.5
c1ccc(Cc2nnc(-c3ccccc3)o2)cc1	-120.0*
CCc1c(C(=O)NC2CCCc3ccccc32)[nH]c(C)c1C(C)=O (stereo not given)	64.2
CCOc1cccc2cc(-c3cn4cc(C)ccc4n3)c(=O)oc12	-83.3*
SMILES	aSyn 5UTR act
COC(=O)c1sccc1-c1ccc(C(=O)Nc2cccnc2)o1	-75.7*
CN(C)S(=O)(=O)Oc1cccc(C(=O)Nc2ccccc2Cl)c1	-91.3*
O=C(Nc1ccc(Br)cc1)N1CCCCCC1	-144.3*
O=C(N/N=C/c1ccc([N+](=O)[O-])o1)c1ccc2c(c1)OCO2	93.6
Oc1ccc(-c2csc(Nc3ccccn3)n2)cc1O	-138.8*
O=C(Nc1ccccc1C(F)(F)F)c1ccc2nccnc2c1	-89.0*
O=C(COc1ccc(Cl)cc1Cl)NCc1ccco1	-64.1*
NC(=O)CSc1nc2cccnc2n1-c1ccc(F)cc1	51.9
COc1ccc(NC(=O)C2C(=O)N(CCO)C3(C)CC2c2ccccc2O3)cc1 (stereo not given)	-103.0*
O=C(Nc1ccc2oc(-c3ccccc3F)nc2c1)c1ccccc1F	-188.0*
COc1ccc(/C=C/C(=O)c2cc(F)ccc2OC(=O)c2ccccc2)cc1OC	67.1
COc1cc(OC)c(NC(=O)c2ccccc2F)cc1Cl	-121.8*
N#C/C(=C(/O)c1cccs1)c1nc2ccccc2[nH]1	-102.4*
COc1ccc(/C=C/C(=O)N2CCCc3ccccc32)cc1	-93.0*
Cc1ccc(/C=N/NC(=O)c2ccc3c(c2)OCCO3)s1	-117.5*
COc1nc(-c2ccccc2)ccc1-c1noc(-c2ccco2)n1	-167.5*
O=C(COc1ccc2ccc(=O)oc2c1)Nc1nccs1	-84.7*
CCOc1cc(C(C(=O)NCC2CCCO2)N(C(=O)Cn2nnc3ccccc32)c2ccc(C(C)=O)cc2)ccc1O (stereo not given)	-67.5*
O=c1[nH]c2ccccc2nc1/C=C/c1ccc(O)cc1	-213.9*
CC(C)(C)OC(=O)N/N=C/c1c[nH]c2ccccc12	-139.7*
O=C1OCCC1Sc1nnc(-c2ccc3c(c2)OCO3)o1 (stereo not given)	54.8
COc1ccc(N=Cc2nc(-c3ccco3)oc2O)cc1	-111.2*
Clc1ccc(OCc2nc(-c3ccncc3)no2)c(Br)c1	-118.8*
CC(C)n1cc(/C=N/Nc2ccc(C(=O)O)cc2)c2ccccc21	-79.3*
Cc1ccc(NC(=O)c2ccc(S(=O)(=O)NCc3ccco3)cc2)nc1	-130.9*
SMILES	aSyn 5UTR act
CC1(C)Cc2c(sc(NC(=O)c3ccco3)c2C#N)CO1	-100.3*
O=C(NC(=S)Nc1ccc2c(c1)OCCO2)c1ccc(F)cc1Cl	-136.2*
O=[N+]([O-])c1ccc2nc(-c3ccccc3)n(OCc3ccc(Cl)cc3)c2c1	-86.5*
O=C(N/N=C/C=C/c1ccccc1)c1n[nH]c2c1CCC2	70.2
Cc1ccc(/C=C/C(=O)c2c(C)nc3ccccn23)cc1	-89.7*
O=C(Nc1ccccc1)OCc1cc(-c2ccccc2Cl)on1	-160.4*
Cc1nc2ccc(NC(=O)N(C(C)C)C(C)C)cc2s1	-90.2*
Clc1ccc(-c2noc(/C=C/c3ccccc3)n2)cc1	-93.7*
COc1ccc(CC(=O)N2CCc3ccccc32)cc1	-73.7*
CCCCOc1ccc(-c2cnc3ccccc3n2)cc1	101.3
O=C(Nc1nc2ccccc2s1)c1ccc(OCC2CCCO2)cc1 (stereo not given)	-88.6*
COCc1cc(C)nc2sc(C(=O)Nc3cccc(OC)c3)c(N)c12	-192.1*
COc1cccc2cc(-c3ccnc(=S)[nH]3)oc12	-74.4*
CSc1nc2nccc(/C=C\c3ccccc3)n2n1	-88.9*
